Rows were chosen to be rich in hits. Some 8.7% of all compounds tested hit in one or more screens of this group.
Pf growth 96h = P. falciparum growth inhibition at 96 hour, primary screen for plastid delayed-death inhibitors. P. falciparum luciferase reporter growth, 96 h. Potency, µM (titrated, usually from 28.7 µM), for the others: at the top dose activity change, negative = inhibition, hits mostly inhibitors. actives 6.9% (n = 320,000). AID 504834
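Two-generation exposure (96 h) targets delayed-death phenotype. Reporter parasites carrying integrated firefly luciferase, in red cells at 2% hematocrit and 0.05% parasitemia final, kept at 37 C, 5% CO2; luminescence loss indicates inhibition.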
Pf growth 48h = inhibits P. falciparum growth in the first generation, 48 h; P. falciparum luciferase growth in erythrocytes, 48 h; Potency, µM (highest dose often 28.7 µM), for inactives: at the highest dose activity change, negative = inhibition, most hits filed as inhibitors; actives 5.9% (n = 310,000); AID 504832
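Firefly luciferase activity from engineered P. falciparum reports growth; inhibitors lower the luminescent signal. Cultures contained 2% hematocrit erythrocytes at 0.1% final parasitemia.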
VACV mCherry inh = vaccinia inhibition (mCherry reporter) | Vaccinia virus mCherry reporter infection, fluorescence | Potency, µM (titrated, usually from 36.5 µM), for the others: at the highest dose activity change, negative = inhibition, actives largely listed as inhibitors | actives 0.63% (n = 310,000); calls by dose curve; tested in A549 cells; further: nearly all actives have a fitted effect of over 35% in size
AMA1-RON2 inh = disrupts binding of P. falciparum AMA1 to RON2. AID 720542. actives 0.2% (n = 360,000). Potency, µM (series often up to 58.2 µM), for inactives: top-dose activity change, negative = inhibition, actives largely listed as inhibitors. AlphaScreen AMA1-biotinylated RON2 peptide binding;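 further: 0% = vehicle wells and -100% = peptide control; nearly all actives have a fitted effect of over 45% in size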
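AMA1 (3D7) with his tag at 25 nM final met compounds first, then biotinylated RON2 peptide at 25 nM; detection used donor plus acceptor beads, 10 µg/mL apiece, read by AlphaScreen after 30 min at room temperature.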
Vaccinia Venus = vaccinia inhibition (Venus reporter). Vaccinia virus Venus reporter expression, fluorescence. Potency, µM (series often up to 36.5 µM), for the others: at the top dose activity change, negative = inhibition, actives largely listed as inhibitors. actives 0.46% (n = 330,000). AID 720580; calls by dose curve; tested in A549 cells; further: nearly all actives have a fitted effect of over 30% in size
An asterisk follows results filed as active; [ ] = dose if it differs, or a comment. Unless noted, the call rests on the fitted dose curve; in most records, active means well fitted curve in the direction sought with a large enough effect; inconclusive means small, poorly fitted or top-dose-only effect, or another doubt; inactive means no such curve, though single readings can be large; an effect the other way counts as inactive or inconclusive. Unless noted, on the % scale 0 is the no-effect control and ±100 the full control effect; potency means the concentration at half of the fitted maximal effect.

For COc1ccc(N2CCN(C(=O)c3ccccc3Br)CC2)c([N+](=O)[O-])c1 the results were Pf growth 96h 12µM*, Pf growth 48h 16%[5.75 µM], VACV mCherry inh inconclusive, AMA1-RON2 inh inconclusive and Vaccinia Venus 0%.
`CC1CCc2nn(CC(=O)Nc3c(F)cc(F)cc3Br)cc2C1` (stereo unspecified) gave Pf growth 96h inconclusive, VACV mCherry inh -9%, AMA1-RON2 inh -5% and Vaccinia Venus -5%.
For O=C(NNC(=S)Nc1ccc(Cl)cc1)c1ccccc1OC(F)F the results were Pf growth 96h inconclusive, Pf growth 48h inconclusive, VACV mCherry inh 13µM*, AMA1-RON2 inh 17% and Vaccinia Venus inconclusive.
Cc1cccn2c(=O)c3cc(C(=O)Nc4ccc(Cl)c(Cl)c4)sc3nc12 was read as VACV mCherry inh -6% and Vaccinia Venus -2%.
`COC(=O)Cc1c[nH]c2ccc(OCC(O)CNC(C)C)cc12` (stereo unspecified) gave Pf growth 96h inconclusive, Pf growth 48h 5%, VACV mCherry inh -2%, AMA1-RON2 inh -9% and Vaccinia Venus -9%.
Cc1ccc(S(=O)(=O)N2CCC(=O)N(C(COCc3ccc(Cl)c(Cl)c3)Cc3ccccc3)CC2)cc1 (stereo unspecified) was read as Pf growth 96h inconclusive, Pf growth 48h 9.3µM*, VACV mCherry inh -22%, AMA1-RON2 inh -5% and Vaccinia Venus -27%.
For CCOC(=O)c1c(C)[nH]c(C)c1C(=O)CSc1nc2ccccc2c(=O)n1-c1ccc(CC)cc1 the results were Pf growth 96h 9.3µM*, Pf growth 48h inconclusive, VACV mCherry inh inconclusive, AMA1-RON2 inh 13%[2.32 µM] and Vaccinia Venus inconclusive.
`O=C(O)CSCC(=O)N1CCN(c2cc(C(F)(F)F)nc3ccccc23)CC1` gave Pf growth 96h 4%, Pf growth 48h -2% and AMA1-RON2 inh 0%.
For Cc1cccn2c(Nc3ccccc3)c(-c3cccs3)nc12 the results were VACV mCherry inh -9%[7.34 µM] and Vaccinia Venus -2%[7.34 µM].
Screening CCCCNS(=O)(=O)c1ccc2nc(-c3cccnc3)cc(C(=O)NCCC)c2c1 returned VACV mCherry inh -29% and Vaccinia Venus inconclusive.
COc1ccc(NC(=O)Nc2cccs2)cc1OC was read as Pf growth 96h 35%, VACV mCherry inh inactive, AMA1-RON2 inh -1% and Vaccinia Venus -9%.
For CC(C)C(CCNC(=O)CC(Cc1ccccc1)c1ccco1)c1ccco1 (stereo unspecified) the results were Pf growth 96h 13µM*, Pf growth 48h inconclusive and AMA1-RON2 inh 7%.
COC(=O)c1sccc1NC(=O)Nc1ccccc1C was read as Pf growth 96h 35%, Pf growth 48h 12%, VACV mCherry inh -14%, AMA1-RON2 inh -2% and Vaccinia Venus 1%.
For CCOc1ccccc1C(=O)NC1CC2CCCC(C1)N2Cc1nnnn1Cc1ccco1 (stereo unspecified) the results were Pf growth 96h inconclusive, Pf growth 48h 12µM*, VACV mCherry inh inactive, AMA1-RON2 inh -6% and Vaccinia Venus -5%.
Screening COc1ccc(-c2csc(NC3=NCCCCC3)n2)cc1 returned Pf growth 96h 35%, Pf growth 48h 43%, VACV mCherry inh -5%, AMA1-RON2 inh -2% and Vaccinia Venus 6%.
Oc1cc(-c2ccncc2)cc2cccnc12 was read as Pf growth 96h 5.2µM* and Pf growth 48h inconclusive.
`O=C(/C=C/c1cccc([N+](=O)[O-])c1)NC(=S)Nc1cccc(NC(=O)c2ccccc2Cl)c1` gave Pf growth 96h 3%, Pf growth 48h 13µM*, VACV mCherry inh -23%, AMA1-RON2 inh -4%[2.32 µM] and Vaccinia Venus -22%.
`COc1ccc(/C=C/C(=O)Nc2ccccc2F)cc1S(=O)(=O)N1CCOCC1` gave VACV mCherry inh -1%, AMA1-RON2 inh -1% and Vaccinia Venus -19%.
COc1ccccc1C(=O)NCC(=O)N/N=C/c1cccc(Cl)c1 was read as Pf growth 96h 2.1µM*, Pf growth 48h 5% and AMA1-RON2 inh 7%.
Screening COc1ccc(C(C)=O)c(Oc2ccc(S(=O)(=O)N3CCOCC3)cn2)c1 returned Pf growth 96h inconclusive, Pf growth 48h 8.3µM* and AMA1-RON2 inh 24%.
For COc1ccc(NC(=O)/C(C#N)=C/c2cc(C)n(-c3ccc(N4CCOCC4)c([N+](=O)[O-])c3)c2C)cc1 the results were Pf growth 96h inconclusive, Pf growth 48h inconclusive, VACV mCherry inh inactive, AMA1-RON2 inh -7% and Vaccinia Venus -14%.
Screening O=C(Nc1cccc(S(=O)(=O)N2CCCCC2)c1)c1ccc([N+](=O)[O-])o1 returned Pf growth 96h 9.3µM*, Pf growth 48h inconclusive, VACV mCherry inh 11µM*, AMA1-RON2 inh 0% and Vaccinia Venus 10µM*.
For COC(=O)c1ccccc1NC(=O)CCCn1nc(C)c2sc3ccccc3c2c1=O the results were VACV mCherry inh -6% and Vaccinia Venus -4%.
Screening CCOc1ccccc1NC(=O)/C=C/c1ccc(S(=O)(=O)N2CCOCC2)cc1 returned Pf growth 96h 4.7µM*, Pf growth 48h 4.7µM*, VACV mCherry inh -14%, AMA1-RON2 inh 4% and Vaccinia Venus -17%.
`COc1ccc(C2Nc3ccccc3C(=O)N2c2ccccc2)cc1Cn1cc([N+](=O)[O-])cn1` (stereo unspecified) gave Pf growth 96h 5.2µM*, Pf growth 48h 13µM*, VACV mCherry inh -12%, AMA1-RON2 inh 8% and Vaccinia Venus -7%.
For CCCCNc1nc(N(C)c2ccccc2)nc(-n2ccnc2)n1 the results were Pf growth 96h 0%, Pf growth 48h 17µM* and AMA1-RON2 inh -12%.
CCN(C)C(=O)Oc1cccc([C@H](C)N(C)C)c1 was read as Pf growth 96h -2% and Pf growth 48h -3%.
For CC(=O)NCCNC(=O)CCCc1nnc2n(C)c(=O)c3sccc3n12 the results were VACV mCherry inh -3% and Vaccinia Venus 2%.
Screening CC(=O)c1c(C)[nH]c(C2=NNC(=NC(C)(C)C)SC2)c1C returned Pf growth 96h 2.6µM*, Pf growth 48h 0%, VACV mCherry inh -7%, AMA1-RON2 inh 25% and Vaccinia Venus 0%.
